# Shown are actives, neighbours in structure and some others; about 2.6% of the full set was active somewhere.
# PABP FP inh – PABP poly(A) RNA binding inhibitors, primary screen, biochemical, fluorescence polarization, uHTS | Polyadenylate-binding protein 1 (Homo sapiens), P11940 | calls only at 35 µM | 290,000 compounds, 1% hits | AID 2014, 2009;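 note: calls also rest on retests at 20 µM and on dose response follow-up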
# eIF4H FP inh – human eIF4H binding inhibitors, primary screen, translation initiation inhibitor project, biochemical, uHTS, fluorescence polarization; Eukaryotic translation initiation factor 4H (Homo sapiens), Q15056; eIF4H fluorescence polarization binding assay; inhibition, % at 35 µM; 290,000 compounds, 0.94% hits; AID 2012, 2009;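 note: calls also rest on retests at 20 µM and on dose response follow-up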
# PHOSPHO1 inh – PubChem AID 1565; Phosphoethanolamine/phosphocholine phosphatase (Homo sapiens), Q8TCT1; recombinant PHOSPHO1, absorbance phosphatase assay; inhibition, % at 13.3 µM; 290,000 compounds, 1.1% hits; in the data active = inhibition above about 60%
# APOBEC3G inh – APOBEC3G DNA deaminase inhibitors, primary screen, biochemical, fluorescence, single-stranded DNA substrate, uHTS | recombinant A3G, ssDNA deamination FAM/TAMRA fluorescence | inhibition, % at 20 µM | 330,000 compounds, 0.28% hits | AID 493012, 2011;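 active = inhibition of at least 40% at 20 µM, with no more than 30% in the related APOBEC3A deaminase screen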;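 note: plate controls were DMSO wells with A3G for no effect and wells lacking A3G enzyme for full effect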
# Target sequence (Q9HC16 whole entry, looked up): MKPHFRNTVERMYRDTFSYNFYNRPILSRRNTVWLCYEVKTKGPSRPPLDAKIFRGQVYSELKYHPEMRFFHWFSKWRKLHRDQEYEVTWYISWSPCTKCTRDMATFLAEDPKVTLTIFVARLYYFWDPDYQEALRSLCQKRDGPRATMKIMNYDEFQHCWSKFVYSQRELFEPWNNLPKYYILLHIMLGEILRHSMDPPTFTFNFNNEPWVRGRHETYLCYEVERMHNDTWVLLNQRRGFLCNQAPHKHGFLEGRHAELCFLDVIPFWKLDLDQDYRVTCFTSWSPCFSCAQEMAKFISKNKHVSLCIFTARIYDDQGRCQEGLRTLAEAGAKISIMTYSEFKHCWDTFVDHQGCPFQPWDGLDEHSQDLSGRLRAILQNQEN
# MLLE-PAM2 inh – inhibitors of PABP1 MLLE–PAM2 peptide binding, primary screen, biochemical, fluorescence polarization, FITC-PAM2, GST-MLLE; Polyadenylate-binding protein 1 (Homo sapiens), P11940; inhibition, % at 20 µM; AID 588489, 2011; 360,000 compounds, 0.36% hits; in the data active = inhibition above about 35%, passing the limit was not always enough;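 note: plate controls were DMSO wells with GST-MLLE for no effect and wells lacking GST-MLLE protein for full effect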
# APOBEC3A inh – APOBEC3A ssDNA deaminase inhibitors, primary screen, selectivity assay for APOBEC3G inhibitor project, biochemical, FAM/TAMRA oligo cleavage fluorescence | AID 493011, 2011 | 330,000 compounds, 0.41% hits | DNA dC->dU-editing enzyme APOBEC-3A (Homo sapiens), P31941 | inhibition, % at 20 µM | recombinant A3A, FAM/TAMRA ssDNA deamination fluorescence;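 active = at least 40% inhibition at 20 µM here, with at most 30% in a related deaminase screen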;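 note: plate controls were A3A with DMSO for no effect and wells lacking A3A enzyme for full effect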
# Starred values were filed as active, the others as inactive; i = inactive; nt = not tested or not shown; + = active, no number. Unless noted, the rule behind the calls is not given here.
SMILES,PABP FP inh,eIF4H FP inh,PHOSPHO1 inh,APOBEC3G inh,MLLE-PAM2 inh,APOBEC3A inh
Cc1cccc(C(C)C)c1NC(=O)COC(=O)CCN1C(=O)C2CC=CCC2C1=O (stereo unspecified),i,3.3,70.2*,-0.9,0.3,11.1
CC1(C)Cc2c(C#N)c(N)n(-c3ccccc3)c(=S)c2CO1,i,28.9,19.7,2.9,-6.5,-1.9
Cc1cc(C)n(CC(=O)N/N=C/c2ccc(C)o2)n1,i,2.1,62.3*,-1.1,-4.5,-1.6
CCCCn1c(N)c(N(CC(C)C)C(=O)CC2OC(=O)c3ccccc32)c(=O)[nH]c1=O (stereo unspecified),nt,nt,nt,-3.7,0.0,-1.7
CCOc1ccc(N=c2scc(-c3ccccc3)n2CCO)cc1,i,-9.0,97.6*,-3.1,-14.3,-4.6
NC(Cc1ccc(C(F)(F)F)cc1)c1csc(Nc2nncc3ccccc23)n1 (stereo unspecified),nt,nt,nt,nt,-14.0,nt
Cc1cc(C=C2C(=O)c3ccccc3C2=O)c(C)n1-c1ccc(C(=O)O)cc1,i,30.4,-97.1,5.2,-147.5,20.8
CCOc1ccccc1NC(=O)C1CCN(c2ccc(S(=O)(=O)N3CCCC3)cc2)CC1,i,-4.0,78.5*,-0.6,3.1,4.2
O=C(CSc1nnc(-c2cccnc2)n1Cc1ccco1)NCc1ccc2c(c1)OCO2,i,-2.7,17.9,-3.9,-5.0,-0.8
Cc1cc(C)n(CCN(C)C(=O)C2CCC(=O)N(CCc3cccc(F)c3)C2)n1 (stereo unspecified),nt,nt,64.0*,-5.2,12.6,-4.3
Cc1ccc(S(=O)(=O)N2CCOCC2)cc1C(=O)N1C(=O)c2cccc(N)c2C1=O,+,56.9*,20.8,-0.3,10.2,5.6
COc1ccc(N2C(=O)C(Cl)=C(Nc3ccccc3O)C2=O)cc1,i,-2.2,69.5*,-3.2,-28.8,2.0
Cc1cc(C(=O)CSc2nn3c(=O)c(C(C)(C)C)nnc3s2)c(C)n1C,+,37.9*,-58.0,-2.3,-32.1,-4.3
CC1CCCCC12NC(=O)N(CC(=O)NCCc1ccccc1)C2=O (stereo unspecified),nt,nt,nt,-1.4,-17.1,12.9
CC(=O)Nc1ccc(S(=O)(=O)NNC(=O)c2ccc3c(c2)OCO3)cc1,i,-10.2,9.8,-10.0,16.3,-3.0
N#C/C(=C\c1ccc(OC(=O)c2ccc(Cl)s2)cc1)c1nc2ccccc2[nH]1,+,51.4*,-2.4,2.2,15.8,4.0
Cc1ccc(S(=O)(=O)N2CCCCC2CCNC(=O)C(=O)NCC2CCCO2)cc1 (stereo unspecified),nt,nt,nt,-3.9,-0.1,-2.2
Cc1nc2ccc(-c3ccccc3)cc2o1,i,-2.8,79.2*,5.2,-102.6,32.9
COc1cc2[nH]c(=S)n(NC(=O)c3ccccc3)c(=O)c2cc1OC,i,2.5,-29.2,-3.0,35.7*,5.0
CN1/C(=C\C(=O)CSc2nnc(NCc3ccccc3)s2)C(C)(C)c2ccccc21,+,68.7*,0.3,-3.8,-55.5,-1.1
c1ccc(Cc2nn3c(C4COc5ccccc5O4)nnc3s2)cc1 (stereo unspecified),i,-7.7,62.4*,16.1,33.1,4.5
CCN(CC)S(=O)(=O)c1ccc2c(c1)N(CC(=O)Nc1cccnc1Cl)C(=O)CO2,i,-2.0,5.9,-7.0,4.6,-2.0
CCc1cccc(CC)c1NC(=S)NCc1nc2ccccc2[nH]1,i,-7.3,-55.8,11.0,-48.9,0.2
COc1ccc(CCNC(=S)Nc2ccc(S(=O)(=O)Nc3ncccn3)cc2)cc1OC,i,-4.3,67.2*,3.0,24.1,-2.3
Cc1nn(-c2ccccc2)c(C)c1/C=N/NC(=O)CSc1nc2ccccc2c(=O)n1-c1ccc(Br)cc1,i,-6.1,26.1,-1.5,4.0,1.2
SMILES,PABP FP inh,eIF4H FP inh,PHOSPHO1 inh,APOBEC3G inh,MLLE-PAM2 inh,APOBEC3A inh
COc1ccc(C(=O)N2CCC(n3nccc3NC(=O)C3CC3)CC2)c(OC)c1OC,i,-11.8,19.9,-3.4,-2.4,-1.7
COC(=O)c1cc(C(=O)N2CCc3ccccc32)cc([N+](=O)[O-])c1,i,-1.5,-17.7,-4.0,4.2,-4.1
CC(OC(=O)Cc1coc2ccc3ccccc3c12)C(=O)NC(N)=O (stereo unspecified),i,9.0,25.1,-5.4,-4.2,-5.8
CC(OC(=O)/C(C#N)=C/c1ccco1)C(=O)N(C)c1ccccc1 (stereo unspecified),nt,nt,nt,-7.1,-23.7,0.2
Cc1c(C(=O)OC(C)C(=O)N(C)Cc2ccccc2)oc2ccccc12 (stereo unspecified),nt,nt,nt,-3.5,-14.0,-2.1
CCOC(=O)COc1nc(-c2ccc(C)cc2)cc(-c2ccco2)c1C#N,i,-1.4,26.8,-7.6,-5.8,-0.9
O=C1CCCCC1(O)Cc1ccc2c(c1)OCO2 (stereo unspecified),nt,nt,nt,nt,-30.2,nt
COc1ccc(CNC(=O)c2cn(Cc3ccccc3F)c(=O)s2)cc1,nt,nt,nt,nt,-12.8,nt
O=C(CSCc1ccccc1)N/N=C/c1ccc(OCC(=O)N2CCCCC2)cc1,i,-2.1,-4.0,nt,-8.2,nt
O=C1N=C(N2CCOCC2)S/C1=C/c1cc2c(cc1[N+](=O)[O-])OCO2,+,87.0*,5.5,-9.4,-7.4,-2.6
Cc1ccc(SCCNC(=O)c2ccc(CN3CCOCC3)cc2)cc1,i,-8.9,-15.7,-2.6,4.0,-1.9
COc1ccc(NC(=O)c2ccc3c(=O)n(Cc4ccco4)c(=S)[nH]c3c2)c(OC)c1,+,70.4*,58.0,5.6,-40.5,4.6
N=C1/C(=C/c2ccc(-c3cccc(C(=O)O)c3)o2)C(=O)N=C2SC(CC(=O)N3CCOCC3)=NN12,+,61.7*,17.1,54.8,-8.3,84.2
CC1(C)Cc2c(c(N3CCCC3)[nH]c(=S)c2C#N)CO1,i,-3.5,66.6*,-5.4,nt,1.5
CCC(C)c1ccc(NC(=S)Nc2ccc(OC)cc2)cc1 (stereo unspecified),i,-8.4,3.5,-3.9,31.6,-3.5
CC(C)c1ccc(C2CC(=O)N3CN(Cc4ccco4)CSC3=C2C#N)cc1 (stereo unspecified),i,13.7,26.3,0.6,6.8,1.7
CCNC(=O)c1cccc(NC(=O)CN2C(=O)NC3(CCCCC3)C2=O)c1,nt,nt,nt,-2.3,-9.2,2.2
Cc1cccc(C(c2c(C)nn(-c3ccccc3)c2N)c2c(C)nn(-c3ccccc3)c2N)c1,i,2.5,97.2*,-4.9,10.4,-3.2
Cc1nc2c(C)cccn2c(=O)c1NC(=O)c1ccc2c(c1)OCO2,nt,nt,nt,-2.0,2.1,3.6

# Assay outcomes as filed in PubChem BioAssay.
